# From PubChem BioAssay
# This is a sample that favours compounds with a hit; in the whole collection about 2.6% have one here.
# TRPV1 PAM: enhances activation of the human vanilloid receptor TRPV1 | AID 540277 | Q8NER1 | TRPV1-expressing cells, Fluo-8 calcium influx, capsaicin EC20 potentiation | potentiation, % at 8.33 µM | 0.02% of 320,000 active; in the data active means potentiation above about 80%; inconclusive means between about 30% and that limit
#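 Cells expressing TRPV1 were dye-loaded with Fluo-8 and read kinetically: 10 s baseline, 3 min after compound (agonist portion), then 2 min after EC20 capsaicin (allosteric enhancer portion). Calcium-bound dye fluorescence at 480/520 nm.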
# p53 reactivator: restores transcriptional activity of mutant p53 | H1299 p53-A138V BP100-luciferase reporter, luminescence, 24 h | AID 504706 | Potency, µM (series often up to 92.2 µM), actives largely listed as activators | 0.063% of 320,000 active; active means well fitted activation curve with a large enough effect; inconclusive means small, poorly fitted or top-dose-only effect; inactive means no such curve, though single readings can be large or run the other way; further: nearly all actives have a fitted effect of over 45% in size
#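 H1299 (p53-null), stable ts p53-A138V + BP100-Luc; 1000 cells/well, Opti-MEM/10% FBS; cpd 4 pt, 1:5; 24 h, 37 deg C, 5% CO2; detection reagent 10 min RT; luminescence.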
# KCNH2 3.1 block: blocks the human KCNH2 3.1 channel isoform | U2OS KCNH2 3.1, thallium flux FluxOr; active compounds read low | activity change, % (tested at about 1.8 µM) | 0.95% of 340,000 active | AID 720553;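 active means maximum activity change below -70%; inconclusive means maximum activity change from -70% to -50%; inactive means maximum activity change above -50%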;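 further: thallium influx rate constant from kinetic fluorescence after stimulation buffer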
#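 Normalized rate constant (relative to positive and negative DMSO controls) derived from a 2 min kinetic fluorescence read after stimulation; U2OS cells expressing the 3.1 isoform via virus at 1.77 x 10^8 /mL.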
# TRPV1 agonist: activates the human vanilloid receptor TRPV1; Q8NER1; activation, % at 8.33 µM; AID 540275; 0.19% of 320,000 active; TRPV1-expressing cells, Fluo-8 calcium influx, agonist mode; in the data active means activation above about 80%; inconclusive means between about 30% and that limit
#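 TRPV1-expressing cells were cultured overnight at 35.5C and loaded with Fluo-8 calcium dye for 40 to 90 min at room temperature. After a 10 s baseline, compound was added and calcium influx was read kinetically for 3 min (ex 480/em 520 nm).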
# ClpP mod: qHTS Assay for Activators of ClpP. AID 651965, 2013. 1.9% of 340,000 active. Potency, µM (top dose mostly 57.5 µM). purified B. subtilis ClpP, FRET peptide cleavage, 20 min; active means well fitted falling curve with a large enough effect; inconclusive means small, poorly fitted or top-dose-only effect; inactive means no such curve, though single readings can be large or run the other way; further: the source files actives as falling curves though it sought activators and does not explain the sign; nearly all actives have a fitted effect of over 65% in size
#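 FRET quenching reversal measured ClpP activation: 10 microg/mL B. subtilis ClpP at pH 8 with the FRET-FV decapeptide, read at 430 nm after 320 nm excitation. The 20-min minus 0-min signal was scaled between DMSO/no-enzyme wells and ADEP (5.8 microM final).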
# KCNH2 WT inh: inhibitors of human wildtype KCNH2 potassium channel; activity change, % at 1.84 µM; Q12809; AID 720551; 0.37% of 340,000 active; U2OS, BacMam KCNH2, thallium flux FluxOr; active compounds read low;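 active means maximum activity change below -70%; inconclusive means maximum activity change between -70% and -50%; inactive means maximum activity change above -50%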
# Target sequence (Q12809 whole entry, looked up): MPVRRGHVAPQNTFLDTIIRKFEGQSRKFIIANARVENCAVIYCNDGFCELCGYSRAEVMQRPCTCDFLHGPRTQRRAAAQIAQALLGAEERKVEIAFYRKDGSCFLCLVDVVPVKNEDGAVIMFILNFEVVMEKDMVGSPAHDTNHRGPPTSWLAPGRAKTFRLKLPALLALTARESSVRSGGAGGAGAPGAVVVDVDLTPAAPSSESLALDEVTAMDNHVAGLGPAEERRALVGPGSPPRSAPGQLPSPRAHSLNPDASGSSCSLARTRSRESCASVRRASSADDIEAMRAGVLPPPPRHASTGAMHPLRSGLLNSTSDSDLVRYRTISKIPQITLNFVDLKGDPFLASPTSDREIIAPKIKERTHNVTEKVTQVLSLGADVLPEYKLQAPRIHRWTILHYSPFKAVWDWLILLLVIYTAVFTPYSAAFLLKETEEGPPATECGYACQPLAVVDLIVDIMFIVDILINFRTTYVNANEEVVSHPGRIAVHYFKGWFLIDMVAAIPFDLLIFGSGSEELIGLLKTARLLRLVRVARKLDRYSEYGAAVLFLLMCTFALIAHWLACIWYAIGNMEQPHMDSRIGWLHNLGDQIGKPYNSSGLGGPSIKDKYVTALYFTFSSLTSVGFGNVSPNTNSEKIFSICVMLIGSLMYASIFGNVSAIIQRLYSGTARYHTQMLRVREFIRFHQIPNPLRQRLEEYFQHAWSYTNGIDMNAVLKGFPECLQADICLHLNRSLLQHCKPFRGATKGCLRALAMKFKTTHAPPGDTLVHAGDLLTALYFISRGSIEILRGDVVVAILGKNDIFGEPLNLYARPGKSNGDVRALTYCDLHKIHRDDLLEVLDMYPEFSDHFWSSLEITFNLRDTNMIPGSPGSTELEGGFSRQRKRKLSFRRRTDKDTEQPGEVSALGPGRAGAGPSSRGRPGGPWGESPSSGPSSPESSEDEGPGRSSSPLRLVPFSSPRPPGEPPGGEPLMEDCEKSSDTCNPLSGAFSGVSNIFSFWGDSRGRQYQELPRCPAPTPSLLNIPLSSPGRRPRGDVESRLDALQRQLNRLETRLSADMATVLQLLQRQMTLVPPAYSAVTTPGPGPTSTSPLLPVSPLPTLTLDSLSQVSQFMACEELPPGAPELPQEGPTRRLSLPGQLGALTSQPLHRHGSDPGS
#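 U2OS cells transduced with wild-type KCNH2 virus are loaded with FluxOr dye for 45 min, and thallium flux is measured in kinetic reads before and after stimulation buffer. Rate constants are normalized to DMSO controls.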
# A number is an active result; n = inactive; u = inconclusive; x = no result shown.
SMILES,TRPV1 PAM,p53 reactivator,KCNH2 3.1 block,TRPV1 agonist,ClpP mod,KCNH2 WT inh
Cc1cc(C)n(CCc2nc3c4ccccc4nc(N4CCN(c5ccccc5)CC4)n3n2)n1,x,x,x,x,n,x
COc1ccc(C2N(Cc3ccccc3)CC(=O)N2/N=C(\C)c2ccccc2)cc1 (configuration not stated),n,n,n,n,16µM,n
COc1ccc(C(=O)NC2CC2)cc1OC1CCN(Cc2ccc(NC(C)=O)cc2)CC1,n,x,n,n,n,n
C=CCOC(=O)C1=C(C)NC(=O)NC1c1ccc(O)cc1 (configuration not stated),n,x,n,n,n,n
C=CCn1c(SC(C)C(=O)Nc2ccc(F)c(F)c2F)nnc1C1CC1 (configuration not stated),n,n,-128,n,x,n
Cc1cc(=O)oc2n[nH]c(-c3ccccc3)c12,n,n,n,n,25µM,n
Cc1ccc2cccc(SCC(=O)NCc3ccco3)c2n1,n,n,n,n,14.1µM,n
CN(C)S(=O)(=O)Nc1ccccc1F,n,n,-80,n,x,n
COc1ccc(C(OCC(O)CNCCc2ccc(S(N)(=O)=O)cc2)c2ccc(OC)cc2)cc1 (configuration not stated),n,n,u,n,x,n
Cc1ccc(C2C=C(c3ccccc3)Nc3nc(NS(=O)(=O)c4ccc(C)cc4)nn32)cc1 (configuration not stated),x,x,x,x,n,x
COC(=O)c1c(NC(=O)COc2ccc(OC)cc2)sc2c1CCC(C)C2 (configuration not stated),x,x,x,x,n,x
COC(=O)c1cc2c([nH]c1=O)CC(c1ccccc1)CC2=O (configuration not stated),x,x,x,x,n,x
COc1ccccc1CN(Cc1cc2cc3c(cc2[nH]c1=O)OCCO3)Cc1nnnn1Cc1ccco1,n,n,n,n,28µM,n
Cc1ccc(S(=O)(=O)N2CCN(c3nc(C(C)C)c4c(c3C#N)CC(C)(C)OC4)CC2)cc1,n,n,n,n,14.1µM,n
Cn1nnnc1SCCCNCc1cc(Cl)ccc1OCc1ccccc1F,x,x,x,x,n,x
CC(=O)Nc1ccc(S(=O)(=O)Oc2ccc(C(=S)N3CCCCC3)cc2)cc1,n,n,n,n,4µM,n
Cc1nc(SCC(=O)Nc2ccccn2)n[nH]1,n,n,n,n,x,n
CCOc1ccc(-c2cc(C)n3nc(C(N)=O)cc3n2)cc1,n,n,n,n,16µM,n
CC(C)C[C@H]1CN(CCCC[C@H]2CNC(=O)C(=O)N2CCc2ccc(O)cc2)C(=O)C(=O)N1CCC1CCCCC1,x,x,x,x,n,x
CCOC(=O)C1=C(CN2CCN(c3ccc(Cl)cc3)CC2)NC(=O)NC1c1ccc(F)cc1 (configuration not stated),x,x,x,x,n,x
CC(=O)Nc1nc2n(n1)C(c1ccc(Cl)cc1)C=C(C)N2 (configuration not stated),n,n,n,n,3.2µM,n
Cc1ccc2cccc(OCC(=O)NCc3ccco3)c2n1,n,n,n,n,n,n
O=C(CSc1ccc(Cl)cc1)Nc1ccc(-c2nc3ccccc3[nH]2)cc1,n,n,n,n,25µM,n
Cc1[nH]c2ccccc2c1C(=O)C(=O)NC1CC(=O)N(c2cccc(F)c2)C1 (configuration not stated),x,x,x,x,n,x
CCOc1ccc2[nH]c(C)c(CN3CCCCC3)c(=O)c2c1,n,n,n,n,n,n
SMILES,TRPV1 PAM,p53 reactivator,KCNH2 3.1 block,TRPV1 agonist,ClpP mod,KCNH2 WT inh
CC(=O)Nc1nc2n(n1)C(c1ccccc1)C=C(c1ccccc1)N2 (configuration not stated),n,n,n,n,28µM,n
CCNc1ccc(/C=C2\C=Cc3ccccc32)cc1,x,x,x,x,n,x
Cn1c2ccccc2c2c(C(=O)NCCCN3CCCC3=O)cn(C3CCCCC3)c(=O)c21,n,n,n,n,14.1µM,n
CSc1[nH]c(=O)c(C(=O)O)cc1C#N,n,n,n,n,40µM,n
COc1ccccc1/C=C/C(=O)OC(C)CN1CCOCC1 (configuration not stated),n,n,n,n,32µM,n
Cc1ccc2c(c1)c1c(n2C)-c2[nH]ncc2CC1,n,n,n,n,12.6µM,n
CCC(=O)N(CCO)Cc1cc2ccc(C)c(C)c2[nH]c1=O,n,n,n,n,n,n
Cc1ccc(SCc2nc3ccccc3n2CC(=O)Nc2ccc(Cl)cc2)cc1,n,n,n,n,n,n
Cc1ccc(-c2csc(NC(=O)c3cc([N+](=O)[O-])ccc3N3CCOCC3)n2)cc1,n,n,n,n,n,-108
CCOC(=O)C1CCCN(C(=O)C2CCN(C(=O)Nc3ccccc3)CC2)C1 (configuration not stated),n,n,n,n,n,n
O=C(COc1cccnc1[N+](=O)[O-])N1N=C(c2ccc(Cl)cc2)CC1c1ccco1 (configuration not stated),n,n,n,n,x,n
COCCNC(=O)c1ccc(CN2CCOCC2)cc1,n,n,n,n,n,-133
Cc1ccc(NC(N)=S)cc1C,n,n,n,n,28µM,n
CC1Cn2c(nc3sc4c(c3c2=O)CCC4)N1CCO (configuration not stated),n,n,n,n,17.8µM,n
Cc1nc2ccn(Cc3cccnc3)c(=O)c2cc1C(=O)NCc1ccc(Cl)cc1,x,x,x,x,13µM,x
COc1ccc(-c2cc(C(F)F)n3ncc(C(=O)NCC4CCCO4)c3n2)cc1 (configuration not stated),n,n,n,n,22µM,n
CC(C(=O)N1CCCCC1)n1sc2ccccc2c1=O (configuration not stated),n,11.2µM,n,n,n,n
Cc1ccc2oc(-c3cccc(NC(=O)Cn4cnc5c(=O)n(C)c(=O)n(C)c54)c3)nc2c1,n,n,x,n,x,x
